Measurements reported in the supplement of paper PMC11001985.

compound: C#CCNC(=O)CCSSCCC(=O)NCCc1ccc(C=O)c(C=O)c1; experiment: lysine labeling ratio R10:1 (500 µM / 50 µM probe), SILAC-ABPP in living cells; higher = lower intrinsic lysine reactivity toward the probe, active = 2 or less; conditions: HeLa; probe concentrations 500 vs 50 µM
Method in brief: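 Measurements came from LC-MS/MS on a TIMS-TOF Pro of mixed SILAC light and heavy HeLa lysates after click to biotin-azide, trypsin digestion, neutravidin capture, DTT release and alkylation. Before lysis, the living cells sat in PBS at room temperature with 50 µM or 500 µM of an alkyne-tagged, disulfide-linked lysine probe, and labels were swapped forward and reverse. R per lysine is the median across both swap directions of the filtered median high-probe/low-probe MS1 peptide ratio. The cap is 20.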

UniProt Q13813, sequence (Q13813 whole entry): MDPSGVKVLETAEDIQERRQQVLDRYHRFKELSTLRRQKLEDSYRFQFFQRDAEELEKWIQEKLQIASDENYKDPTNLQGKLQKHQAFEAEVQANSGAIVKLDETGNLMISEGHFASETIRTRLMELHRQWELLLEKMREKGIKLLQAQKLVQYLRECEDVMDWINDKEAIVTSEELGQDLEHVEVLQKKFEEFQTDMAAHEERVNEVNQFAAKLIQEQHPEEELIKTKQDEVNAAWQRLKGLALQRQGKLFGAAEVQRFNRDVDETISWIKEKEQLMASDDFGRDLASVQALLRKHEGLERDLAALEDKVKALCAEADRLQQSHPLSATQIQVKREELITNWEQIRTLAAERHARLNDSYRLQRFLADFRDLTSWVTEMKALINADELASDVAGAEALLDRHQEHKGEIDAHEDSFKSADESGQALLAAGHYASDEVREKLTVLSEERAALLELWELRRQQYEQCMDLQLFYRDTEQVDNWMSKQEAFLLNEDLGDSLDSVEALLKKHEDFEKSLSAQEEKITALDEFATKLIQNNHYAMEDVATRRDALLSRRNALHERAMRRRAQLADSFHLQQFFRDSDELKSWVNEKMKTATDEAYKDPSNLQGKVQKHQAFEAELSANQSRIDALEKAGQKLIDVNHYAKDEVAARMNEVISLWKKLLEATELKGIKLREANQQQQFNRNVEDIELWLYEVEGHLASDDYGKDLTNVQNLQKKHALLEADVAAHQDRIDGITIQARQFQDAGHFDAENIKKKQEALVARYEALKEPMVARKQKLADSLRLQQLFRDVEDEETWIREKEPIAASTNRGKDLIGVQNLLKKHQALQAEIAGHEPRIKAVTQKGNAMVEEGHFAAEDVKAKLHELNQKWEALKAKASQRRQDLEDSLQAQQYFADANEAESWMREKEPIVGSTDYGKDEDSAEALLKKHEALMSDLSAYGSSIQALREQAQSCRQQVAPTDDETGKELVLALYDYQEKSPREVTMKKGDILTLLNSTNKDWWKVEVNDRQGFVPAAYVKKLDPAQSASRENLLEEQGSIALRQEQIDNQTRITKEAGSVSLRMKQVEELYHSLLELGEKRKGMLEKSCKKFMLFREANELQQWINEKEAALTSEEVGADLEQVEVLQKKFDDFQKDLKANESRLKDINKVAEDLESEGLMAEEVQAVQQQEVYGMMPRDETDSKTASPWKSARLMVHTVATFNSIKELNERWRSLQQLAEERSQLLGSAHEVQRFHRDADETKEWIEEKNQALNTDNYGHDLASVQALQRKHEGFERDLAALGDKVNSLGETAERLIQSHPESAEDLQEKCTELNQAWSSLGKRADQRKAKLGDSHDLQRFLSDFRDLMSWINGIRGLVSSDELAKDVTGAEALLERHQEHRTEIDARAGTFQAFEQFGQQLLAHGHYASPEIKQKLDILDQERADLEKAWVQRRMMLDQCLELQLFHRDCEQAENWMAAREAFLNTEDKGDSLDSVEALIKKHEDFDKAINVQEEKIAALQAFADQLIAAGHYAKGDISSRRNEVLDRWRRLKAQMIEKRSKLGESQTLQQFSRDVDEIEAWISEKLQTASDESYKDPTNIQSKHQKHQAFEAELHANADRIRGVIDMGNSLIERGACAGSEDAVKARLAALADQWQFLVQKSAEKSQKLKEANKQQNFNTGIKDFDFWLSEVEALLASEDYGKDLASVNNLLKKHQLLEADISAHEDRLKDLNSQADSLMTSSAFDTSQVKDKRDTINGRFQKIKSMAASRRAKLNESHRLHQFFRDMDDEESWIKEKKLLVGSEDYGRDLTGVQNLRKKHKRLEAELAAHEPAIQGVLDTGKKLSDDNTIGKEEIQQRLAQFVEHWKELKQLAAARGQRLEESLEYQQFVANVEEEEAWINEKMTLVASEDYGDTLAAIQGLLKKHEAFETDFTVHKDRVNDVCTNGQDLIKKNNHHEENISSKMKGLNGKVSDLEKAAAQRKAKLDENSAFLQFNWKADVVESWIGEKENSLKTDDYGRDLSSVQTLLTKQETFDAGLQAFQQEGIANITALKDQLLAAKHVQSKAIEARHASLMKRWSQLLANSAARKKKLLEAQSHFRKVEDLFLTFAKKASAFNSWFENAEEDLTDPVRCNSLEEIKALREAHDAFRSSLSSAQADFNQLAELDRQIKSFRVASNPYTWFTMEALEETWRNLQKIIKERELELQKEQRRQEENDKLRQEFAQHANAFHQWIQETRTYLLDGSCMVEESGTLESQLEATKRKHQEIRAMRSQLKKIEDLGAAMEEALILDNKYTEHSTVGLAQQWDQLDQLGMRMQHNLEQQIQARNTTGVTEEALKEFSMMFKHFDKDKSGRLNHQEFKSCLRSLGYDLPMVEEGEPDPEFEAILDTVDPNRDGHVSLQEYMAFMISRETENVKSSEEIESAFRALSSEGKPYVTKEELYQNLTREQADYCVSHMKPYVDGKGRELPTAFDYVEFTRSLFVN
UniProt Q9Y230, sequence (Q9Y230 whole entry): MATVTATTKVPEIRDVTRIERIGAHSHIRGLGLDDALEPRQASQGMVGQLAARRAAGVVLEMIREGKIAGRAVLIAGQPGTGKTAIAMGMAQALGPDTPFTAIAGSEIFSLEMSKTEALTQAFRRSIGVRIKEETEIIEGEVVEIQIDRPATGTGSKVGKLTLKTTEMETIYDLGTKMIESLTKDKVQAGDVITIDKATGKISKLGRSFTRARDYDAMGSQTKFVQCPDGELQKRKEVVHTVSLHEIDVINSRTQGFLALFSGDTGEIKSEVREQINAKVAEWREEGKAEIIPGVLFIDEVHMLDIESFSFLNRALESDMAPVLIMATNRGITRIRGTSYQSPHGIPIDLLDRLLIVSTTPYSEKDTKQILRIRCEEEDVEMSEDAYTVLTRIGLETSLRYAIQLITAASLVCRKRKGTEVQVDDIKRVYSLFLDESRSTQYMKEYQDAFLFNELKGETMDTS
UniProt Q96F81, sequence (Q96F81 whole entry): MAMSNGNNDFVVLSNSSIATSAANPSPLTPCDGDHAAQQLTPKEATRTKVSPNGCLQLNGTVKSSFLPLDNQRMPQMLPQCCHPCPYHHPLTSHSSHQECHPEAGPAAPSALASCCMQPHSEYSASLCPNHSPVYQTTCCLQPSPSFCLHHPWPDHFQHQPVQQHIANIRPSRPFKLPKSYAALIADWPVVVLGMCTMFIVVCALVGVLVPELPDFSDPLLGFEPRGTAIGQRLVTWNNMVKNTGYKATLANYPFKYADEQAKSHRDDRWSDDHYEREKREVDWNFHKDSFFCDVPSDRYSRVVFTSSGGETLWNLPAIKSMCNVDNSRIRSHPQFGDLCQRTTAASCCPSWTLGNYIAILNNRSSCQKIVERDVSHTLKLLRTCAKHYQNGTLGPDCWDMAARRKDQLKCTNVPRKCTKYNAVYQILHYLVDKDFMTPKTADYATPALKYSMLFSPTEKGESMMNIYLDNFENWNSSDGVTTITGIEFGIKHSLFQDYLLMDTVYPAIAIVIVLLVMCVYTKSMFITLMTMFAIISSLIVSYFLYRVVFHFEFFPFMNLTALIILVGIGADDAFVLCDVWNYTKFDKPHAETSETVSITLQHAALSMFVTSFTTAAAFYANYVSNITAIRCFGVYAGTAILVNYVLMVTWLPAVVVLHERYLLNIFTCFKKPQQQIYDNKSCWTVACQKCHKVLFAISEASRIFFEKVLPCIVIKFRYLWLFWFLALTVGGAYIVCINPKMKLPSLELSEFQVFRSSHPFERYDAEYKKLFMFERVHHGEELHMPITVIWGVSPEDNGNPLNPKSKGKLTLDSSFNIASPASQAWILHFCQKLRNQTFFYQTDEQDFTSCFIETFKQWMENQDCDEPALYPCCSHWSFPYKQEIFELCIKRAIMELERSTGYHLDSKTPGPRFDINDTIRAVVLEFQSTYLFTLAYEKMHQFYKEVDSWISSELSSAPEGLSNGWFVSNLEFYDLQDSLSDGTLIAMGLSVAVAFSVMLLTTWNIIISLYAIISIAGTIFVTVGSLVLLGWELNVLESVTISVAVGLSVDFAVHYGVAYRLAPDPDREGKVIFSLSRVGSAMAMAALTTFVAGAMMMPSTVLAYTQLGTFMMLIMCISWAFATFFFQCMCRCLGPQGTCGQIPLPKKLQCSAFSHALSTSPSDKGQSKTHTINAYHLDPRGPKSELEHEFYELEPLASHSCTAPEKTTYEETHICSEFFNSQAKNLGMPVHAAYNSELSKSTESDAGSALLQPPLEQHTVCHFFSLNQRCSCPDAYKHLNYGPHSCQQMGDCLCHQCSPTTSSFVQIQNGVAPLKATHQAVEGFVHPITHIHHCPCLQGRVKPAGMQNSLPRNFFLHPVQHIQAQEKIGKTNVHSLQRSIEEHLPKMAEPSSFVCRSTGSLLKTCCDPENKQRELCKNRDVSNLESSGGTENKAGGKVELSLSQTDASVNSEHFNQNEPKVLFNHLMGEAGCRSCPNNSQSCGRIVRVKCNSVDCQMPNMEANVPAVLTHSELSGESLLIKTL
UniProt P07237, sequence (P07237 whole entry, looked up): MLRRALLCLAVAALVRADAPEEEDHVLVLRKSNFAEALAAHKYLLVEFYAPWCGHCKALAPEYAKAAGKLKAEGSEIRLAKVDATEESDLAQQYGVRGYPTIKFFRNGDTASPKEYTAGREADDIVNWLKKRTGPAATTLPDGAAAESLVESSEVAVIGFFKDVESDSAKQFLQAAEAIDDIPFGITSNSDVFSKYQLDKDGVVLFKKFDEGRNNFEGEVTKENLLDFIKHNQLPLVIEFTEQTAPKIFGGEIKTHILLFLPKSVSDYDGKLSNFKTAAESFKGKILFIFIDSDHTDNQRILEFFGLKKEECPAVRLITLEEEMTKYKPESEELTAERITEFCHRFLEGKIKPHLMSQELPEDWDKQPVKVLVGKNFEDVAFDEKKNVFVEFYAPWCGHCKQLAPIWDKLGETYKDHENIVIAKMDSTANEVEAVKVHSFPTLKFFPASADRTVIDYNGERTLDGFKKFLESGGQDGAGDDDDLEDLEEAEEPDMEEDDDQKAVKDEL
UniProt P60660, sequence (P60660 whole entry): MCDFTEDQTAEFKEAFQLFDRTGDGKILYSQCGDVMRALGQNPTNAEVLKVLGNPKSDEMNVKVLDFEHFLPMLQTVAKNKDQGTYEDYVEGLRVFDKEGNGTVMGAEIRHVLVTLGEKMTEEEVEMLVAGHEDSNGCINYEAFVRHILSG

Target	lysine labeling ratio R10:1
P4HB (lysine site: K328) (UniProt P07237)	1.54 (active)
EGFR (lysine site: K327) (UniProt P00533)	5.84 (inactive)
DDR1 (lysine site: K30) (UniProt Q08345)	1.33 (active)
UniProt P08727 (lysine site: K168)	4.76 (inactive)
UniProt P60660 (lysine site: K98)	3.79 (inactive)
TAGLN2 (lysine site: K171) (UniProt P37802)	8.2 (inactive)
P30462 (lysine site: K210) (UniProt P01889)	2.33 (inactive)
RPS3 (lysine site: K108) (UniProt P23396)	4.95 (inactive)
PVR (lysine site: K144) (UniProt P15151)	4.25 (inactive)
CALD1 (lysine site: K605) (UniProt Q05682)	3.32 (inactive)
L1CAM (lysine site: K301) (UniProt P32004)	4.21 (inactive)
FLNB (lysine site: K1425) (UniProt O75369)	3.67 (inactive)
NPTN (lysine site: K260) (UniProt Q9Y639)	1 (active)
SPTAN1 (lysine site: K30) (UniProt Q13813)	5.74 (inactive)
SPTAN1 (lysine site: K825) (UniProt Q13813)	4.08 (inactive)
FKBP4 (lysine site: K181) (UniProt Q02790)	1.43 (active)
FAT4 (lysine site: K1251) (UniProt Q6V0I7)	1.62 (active)
FAT4 (lysine site: K2561) (UniProt Q6V0I7)	2.59 (inactive)
UniProt Q15149 (lysine site: K2411)	4.67 (inactive)
HEG1 (lysine site: K1075) (UniProt Q9ULI3)	3.38 (inactive)

Target	lysine labeling ratio R10:1
EPRS (lysine site: K498) (UniProt P07814)	2.78 (inactive)
MSLN (lysine site: K559) (UniProt Q13421)	2.61 (inactive)
HSPG2 (lysine site: K4023) (UniProt P98160)	5.16 (inactive)
RUVBL2 (lysine site: K427) (UniProt Q9Y230)	2.02 (inactive)
IGF2R (lysine site: K1873) (UniProt P11717)	0.826 (active)
UniProt P62244 (lysine site: K60)	2.48 (inactive)
KRT18 (lysine site: K407) (UniProt P05783)	8.64 (inactive)
DDX5 (lysine site: K207) (UniProt P17844)	4.37 (inactive)
TLN1 (lysine site: K147) (UniProt Q9Y490)	1.5 (active)
PPP2CA (lysine site: K41) (UniProt P67775)	1.68 (active)
EPHB4 (lysine site: K474) (UniProt P54760)	0.746 (active)
CACYBP (lysine site: K212) (UniProt Q9HB71)	1.91 (active)
NOTCH2 (lysine site: K693) (UniProt Q04721)	1.5 (active)
UniProt Q15149 (lysine site: K3925)	3.1 (inactive)
C3 (lysine site: K1051) (UniProt P01024)	6.25 (inactive)
DISP1 (lysine site: K369) (UniProt Q96F81)	1.37 (active)
UniProt Q32P28 (lysine site: K662)	5.32 (inactive)
ATP1B1 (lysine site: K288) (UniProt P05026)	13.2 (inactive)
UniProt Q9UHI8 (lysine site: K619)	2.67 (inactive)
PEBP1 (lysine site: K187) (UniProt P30086)	2.64 (inactive)
